Sampled rows, rich in hits. Any-hit rate of the full collection: about 1.3%.
TRPML1 agonist: human mucolipin-1 channel agonism; Q9GZU1; TRPML1-expressing cells, Ca2+ dye fluorescence, FDSS; activation, % (no concentration beside the values); actives 0.12% (n = 410,000); AID 624414; in the data active means activation above about 50%; inconclusive means mostly about 30% to 49%
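Tetracycline-induced TRPML1-DL cells are seeded and incubated overnight before loading with a no-wash Ca2+ dye and quencher. Agonist activity is taken from the 110 s fluorescence read following compound pin-transfer on an FDSS, before EC80 54-4 challenge.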
TSG101-PTAP inh: blocks PTAP/TSG101 interaction to inhibit HIV-1 budding; Q99816; Fluorescence polarization, FITC-PTAP peptide / Tsg101 binding; Potency, µM (highest dose often 115 µM), hits mostly inhibitors; 340,000 tested, under 10 active; active means well fitted inhibition curve with a large enough effect in the main read-out, with a control signal flat, not every such curve was filed as active; inconclusive means small, poorly fitted or top-dose-only effect, or effect the other way, or a change in a side signal; inactive means no such curve, though single readings can be large or run the other way
Target sequence (Q99816 whole entry, looked up): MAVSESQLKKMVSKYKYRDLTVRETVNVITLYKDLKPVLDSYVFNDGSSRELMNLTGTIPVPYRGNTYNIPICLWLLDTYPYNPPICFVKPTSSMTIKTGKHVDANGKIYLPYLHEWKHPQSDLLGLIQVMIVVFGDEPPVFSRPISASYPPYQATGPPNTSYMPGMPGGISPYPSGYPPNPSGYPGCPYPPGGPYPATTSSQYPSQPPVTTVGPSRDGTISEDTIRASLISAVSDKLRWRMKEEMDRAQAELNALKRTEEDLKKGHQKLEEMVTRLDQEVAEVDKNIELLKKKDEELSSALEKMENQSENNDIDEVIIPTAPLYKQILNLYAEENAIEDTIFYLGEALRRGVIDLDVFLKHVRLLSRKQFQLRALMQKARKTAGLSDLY
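Fluorescence polarization binding of Tsg101 binding domain (10 uM final) to FITC-labeled PTAP peptide (50 nM final) in HEPES pH 7.5 buffer with NaCl, Tween 20, EDTA, TCEP. Compounds added before peptide; binding 20 min at RT.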
IL2 activator: activators of IL-2; AID 652025; actives 0.065% (n = 360,000); activation, % (series mostly up to about 46 µM); IL-2 activation reporter assay, cell-based qHTS; stimulated with anti-CD3/CD4/CD28 beads; in transgenic mouse T cells; in the data active means activation above about 50%; inconclusive means mostly about 30% to 49%
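Readout: EGFP and DsRed signals by fluorescent plate cytometry. Unstimulated transgenic mouse T cells received compound 60 min before antibody-bead stimulation, then incubated 18 h at 37 degrees C.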
BRCA1 expr up: activators of BRCA1 expression; MCF7-BRCA1-FFLuc reporter, luminescence, 48 h; response scale: scaled: vehicle 0%, 10 µM genistein 100%; Potency, µM (highest dose often 46.1 µM), usual class: activators; actives 1.1% (n = 380,000); AID 624202; further: nearly all actives have a fitted effect of over 80% in size
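MCF7-BRCA1-FFLuc cells, 2000/well in phenol-red-free MEM, attached 2 h then treated 48 h at 37 C. Luciferase luminescence read 15 min after reagent; normalized to genistein maximum activation (10microM) and DMSO, concentration-response fitted.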
TRPML1 blocker: human mucolipin-1 channel inhibition; actives 0.02% (n = 390,000); TRPML1-inducible cells, Ca2+ dye fluorescence, FDSS; active compounds read low; inhibition of EC80 agonist-evoked calcium signal; AID 624415; activity change, negative = inhibition, % (test concentration not listed); Q9GZU1; in the data active means activity change below about -50%; inconclusive means between about -30% and that limit;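 further: stimulus is agonist 54-4 at its EC80 concentration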
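Calcium fluorescence in TRPML1-DL cells induced overnight with Tet: a 110 s read after compound pin addition, then a 110 s antagonist read after challenge with 54-4 at 4 uM final (EC80).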
PKM2 act: PKM2 (human) enzyme activation; purified PKM2, Kinase-Glo ATP luminescence, activation; response scale: 0% is enzyme alone, no compound; actives 0.34% (n = 260,000); P14618; Potency, µM (doses to about 57.5 µM), hits mostly activators; further: nearly all actives have a fitted effect of over 55% in size
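Kinase-Glo luminescence reports ATP generated from ADP (0.1 mM) and PEP (0.5 mM) by purified hPK-M2 after 1 h at room temperature, pH 7.2 imidazole buffer; intermediate enzyme activity allows detecting inhibitors and activators.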
Numbers stand for hits; - = inactive; ? = inconclusive; . = no result given; [ ] = remark or other dose. Unless noted, the call rests on the fitted dose curve; in most records, active means well fitted activation curve with a large enough effect; inconclusive means small, poorly fitted or top-dose-only effect; inactive means no such curve, though single readings can be large or run the other way.

SMILES	TRPML1 agonist	TSG101-PTAP inh	IL2 activator	BRCA1 expr up	TRPML1 blocker	PKM2 act
COc1ccccc1CNC(=O)C1CCN(S(=O)(=O)c2ccc3c(c2)CCCN3C(C)=O)CC1	-	.	.	.	-	.
CC(C)(C)S(=O)(=O)c1cnc(-c2ccccn2)nc1N	-	-	-	-	-	-
Fc1ccccc1CSc1nnc(-c2cccs2)o1	-	-	-	4µM	-	-
CC(NC(=O)c1cc(COc2ccc(-n3cncn3)cc2)on1)c1ccc(F)cc1 (stereo not given)	-	.	-	13µM	-	.
CCc1ccc(NC(=O)CSc2nnc(-c3ccccc3)n2CC)cc1	-	.	.	-	.	.
Cc1ccc(-c2nc(N3CCCC(C)C3)c3ccccc3n2)cc1 (stereo not given)	-	.	.	-	-	.
O=[N+]([O-])c1ccc(COn2nnc3ccccc32)cc1	-	-	-	-	-	-
Nc1ccc2c(c1)C=C/C2=C\c1ccccc1	-	.	.	4µM	.	.
COc1ccc(CNC(=O)C2CC(c3ccc(OC)cc3)=NO2)cc1 (stereo not given)	-	.	-	-	-	-
CCN(CC)c1ccc(-c2nnc(SCC(=O)NCc3ccco3)n2C)cc1	-	.	.	-	.	.
CNC(=S)N/N=C/c1ccc(N(C)C)cc1	-	-	-	?	-	-
Cn1c(CNc2ccc(O)cc2)nc2ccccc21	.	-	-	?	.	.
COc1ccc2ccccc2c1/C=N/Nc1cccc(C(=O)O)c1	-	-	-	3.5µM	-	.
CCOC(=O)c1cccc(NC(=O)c2cc3ccccn3n2)c1	-	.	.	.	-	.
Cc1ccc(NC(=O)Cn2nnc3ccccc32)cc1	-	-	-	8.91µM	-	-
CN(C)c1ccc(/C=C/C(=O)c2ccc(O)cc2)cc1	87	?	-	-	-	.
Clc1ccc(CN=C2Nc3ccccc3CS2)cc1	-	-	-	8.9µM	-	-
CN(N=O)c1ccc2c(c1)Cc1ccccc1-2	-	.	.	?	.	.
CCOc1ccc(S(=O)(=O)Nc2ccc3c(c2)N(C(C)=O)CCC3)cc1	-	.	.	.	-	.
Cc1occc1C(=O)NCCCc1ccccc1	-	-	-	13µM	-	-
COc1ccc(OC)c(CNC(=O)CCc2c(C)nc3c(c2C)c(=O)n(C)c(=O)n3C)c1	-	.	.	-	-	.
O=C(Cc1ccccc1)Nc1ccc(NC(=O)c2ccco2)nc1	-	-	-	5.6µM	-	-
O=C(N/N=C/c1ccc(Br)cc1)c1ccc(Br)o1	-	-	-	7.94µM	-	-
O=C(NNS(=O)(=O)c1ccccc1)c1cc2cc3ccccc3nc2s1	-	-	-	-	-	-
C[C@@H]1CN([C@@H](C)CO)C(=O)c2cc(Br)cnc2O[C@H]1CN(C)C(=O)Nc1ccc(F)cc1	-	.	-	-	-	.
SMILES	TRPML1 agonist	TSG101-PTAP inh	IL2 activator	BRCA1 expr up	TRPML1 blocker	PKM2 act
C/C(=N/NC(=O)c1ccc2c(c1)OCO2)c1cccc([N+](=O)[O-])c1	-	-	-	5µM	-	.
COc1ccc(-c2nnc(SC(C)C(=O)Nc3ccc4c(c3)OCCO4)o2)cc1 (stereo not given)	-	-	-	10µM	-	-
CC12CCC(C(=O)Nc3nccs3)(OC1=O)C2(C)C (stereo not given)	-	-	-	-[1.84 µM]	-	-
CC(=O)NC(=S)Nc1sc2c(c1C(N)=O)CCC(C)C2 (stereo not given)	-	-	-	4.5µM	-	-
CCOc1ccccc1CNC(=O)C1CCN(C(=O)N2CC(CC)Oc3ccc(C)cc32)CC1 (stereo not given)	-	.	.	.	-	.
O=C(NCc1ccco1)c1cc(-c2ccc(F)cc2)on1	-	-	-	8.9µM	-	-
COc1ccc(Nc2ncnc3c2nc2n3CCCCC2)cc1	-	.	.	10µM	-	.
Cc1ccc(NC(=S)/C(C#N)=C2/Nc3ccccc3S2)cc1	-	.	-	-	-	.
CCOc1ccc(N=C(/C(C(=O)C(=O)N2CCOCC2)=C(\O)c2ccccc2)c2ccccc2)cc1	-	-	-	7.9µM	-	-
COc1ccc(Cn2c(CCC(=O)Nc3ccc(OC)c(Cl)c3)nc3cccnc32)cc1	-	.	.	.	-	.
O=C(NCc1ccco1)c1sc2cc(F)ccc2c1Cl	-	-	-	13µM	-	-
NC(=O)C1CCN(c2nc(-c3ccc4ccccc4c3)cs2)CC1	.	-	-	12.6µM	.	.
CCc1nc2c(OCc3cccc(Cl)c3)cccn2c1N(C)C(C)=O	-	.	55	-	.	.
Cc1nc(Oc2ccc(F)cc2Cl)c2oc3ccccc3c2n1	-	.	.	.	-	.
CCCn1c2ccccc2c2cnn(CC(=O)N(Cc3ccccc3)C(C)C)c(=O)c21	-	.	.	.	-	.
Cc1nc2ccccc2c(=O)n1/N=C/c1ccccc1Cl	-	-	-	10µM	-	.
CSc1ccc(CC(=O)N2CCC(n3nccc3NC(=O)C3CC3)CC2)cc1	-	-	-	2.82µM	-	-
CC1CCc2c(sc(NC(=S)NC(=O)c3ccccc3)c2C#N)C1 (stereo not given)	-	-	-	11µM	-	-
Fc1ccc(Cc2nnc(-c3cccs3)o2)cc1	-	-	-	10µM	-	-
CCOC(=O)C[n+]1cccc(Br)c1	-	.	.	.	.	.
C=C1C=C(C(F)F)n2ncc(C(=O)NCc3ccc(OC)cc3)c2N1	-	.	.	-	.	.
CCOC(=O)N1CCN(C(=O)c2ccc3c(c2)sc2nc(-c4ccccc4)cn23)CC1	-	-	-	10µM	-	-
COC(=O)c1cccc(CN2C(=O)C(C)Sc3cc(Cl)ccc32)c1 (stereo not given)	-	.	-	5.01µM	-	.
Cc1ccc(/C=C/C(=O)N2CCN(S(=O)(=O)c3c(C)c(C)cc(C)c3C)CC2)o1	-	-	-	-	-	3.16µM
COc1cccc(NC(=O)Cn2c(=O)n(-c3cccc(OC)c3)c(=O)c3sc4ccccc4c32)c1	-	.	.	-	-	.
SMILES	TRPML1 agonist	TSG101-PTAP inh	IL2 activator	BRCA1 expr up	TRPML1 blocker	PKM2 act
COc1ccc(S(=O)(=O)c2c(Nc3cccc(C)c3C)sc(C(=O)c3ccccc3)c2N)cc1	-	.	.	.	-	.
COc1cc2c(cc1OC)CN(c1ccc3ccccc3n1)CC2	-	-	-	11µM	-	-
CC(Oc1ccccc1)C(=O)Nc1c(C(=O)Nc2cccc(F)c2)oc2ccccc12 (stereo not given)	-	.	.	-	-	.
CC(=O)c1ccc2oc3ccccc3c(=O)c2c1	-	-	-	7.9µM	-	-
Cc1cc(C)nc(NC(=O)/C=C/c2ccccc2Cl)n1	-	-	-	-	-	-
Cc1cc(SCC(=O)Nc2ccc(C(F)(F)F)cc2)nc(=O)[nH]1	-	.	.	-	-	.
N/C(=N\OC(=O)CCCc1ccccc1)c1ccccn1	-	-	-	11µM	-	-
CC1Cc2nc(SCC(=O)Nc3ccc4c(c3)OCCO4)n(C)c(=O)c2S1 (stereo not given)	-	-	-	-	-	-

Bioassay records: PubChem BioAssay, National Center for Advancing Translational Sciences (NCATS)
